# Data reported in PubChem BioAssay.
# Calls of active or inactive are those of the source.
# Key:
# Albumin (Bos taurus) = Albumin (Bos taurus) (UniProt P02769); experiment: compounds binding labelled BSA control protein – biochemical, small-molecule microarray, Alexa647 label, 635/667 nm fluorescence, artefact control for SMM control protein annotation, profiling panel (AID 1118); details: BSA-A647 binding, fluorescence 635 nm, higher = more signal;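 further: score merges 667 nm emission intensity and signal-to-noise per printed compound spot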
# [1] = probe aXIP binding to arrayed compounds – biochemical, NeuroSMM set, 635/667 nm fluorescence, primary screen (AID 1119); details: small-molecule microarray, higher = more signal, called active from +8 up or from −8 down;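 further: probe is the protein aXip251-270 applied at 1 µg/mL to compound-printed slides; binding of probe to printed compounds measured as 667 nm fluorescence plus signal to noise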
# [2] = probe aNOTCH3 binding on compound microarray – biochemical, small-molecule microarray, 635/667 nm fluorescence, primary screen (AID 1120); details: higher = more signal;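 further: probe is a biotin-tagged antibody raised against NOTCH3 rather than NOTCH3 protein; score merges spot fluorescence near 667 nm with spot signal to noise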
# [3] = probe aNOTCH2 binding on compound microarray – biochemical, small-molecule microarray, 635/667 nm fluorescence, primary screen (AID 1121); details: higher = more signal;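 further: score merges feature fluorescence read at 667 nm with its signal to noise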
# [4] = target: Carbonic anhydrase 2 (Homo sapiens) (UniProt P00918); experiment: compounds binding carbonic anhydrase 2 – biochemical, small-molecule microarray, Alexa647-labelled CAII, profiling panel (AID 1122); details: CAII-A647 binding fluorescence, higher = more signal
# [5] = COS7 lysate on small-molecule microarray, probe aHis, 635 nm (AID 1123); details: COS7 cell lysate, fluorescence, higher = more signal;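 further: z-score combines 667nm fluorescence intensity with signal-to-noise per printed compound spot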
# [6] = probe aLAP1 signal on lysate-treated microarray – cell lysate, small-molecule microarray, COS7 lysate, primary screen (AID 1124); details: probe aLAP1, fluorescence, higher = more signal;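 further: lysate comes from COS7 cells expressing LAP1 and is applied at 0.3 µg/mL; score merges spot fluorescence near 667 nm with signal-to-noise over triplicate slides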
# Sam68 (KHDRBS1) = experiment: compounds binding KHDRBS1 protein – biochemical, small-molecule microarray, 635 nm fluorescence, primary screen (AID 1125); details: higher = more signal;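 further: score merges 667 nm channel intensity with signal to noise over triplicate slides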
# [7] = tested on: Chordin-like protein 2 (CHRDL2); experiment: compounds binding chordin-like 2 – biochemical, small-molecule microarray, 635 nm fluorescence, primary screen (AID 1126); details: fluorescence 635 nm, higher = more signal;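 further: printed compound slides probed with Chrdl2 protein at 4 µg/mL for 1 h at 4 C; score merges 667 nm emission intensity with signal to noise over three replicate slides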
# [8] = target: Concanavalin-A (Canavalia ensiformis) (UniProt P02866); experiment: compounds binding concanavalin A lectin – biochemical, small-molecule microarray, Alexa647 label, 635 nm, artefact control for SMM control protein annotation, primary screen (AID 1127); details: ConA-A647 binding fluorescence, higher = more signal;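 further: z combines 667 nm emission intensity with signal-to-noise across three replicate slides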
# [9] = compounds binding Alexa647 anti-His antibody – biochemical, small-molecule microarray, 635 nm fluorescence, artefact control for SMM control protein annotation, primary screen (AID 1128); details: higher = more signal;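 further: score merges feature fluorescence with signal-to-noise for each printed compound spot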
# [10] = tested on: Human papillomavirus type 1a E7 protein (residues 1-88); experiment: HPV1a E7 small-molecule binders, primary screen, biochemical, small-molecule microarray, residues 1-88, 635 nm (AID 1129); details: small-molecule microarray binding, fluorescence 635 nm; higher = more signal
# [11] = target: Focal adhesion kinase 1 (Homo sapiens) (UniProt Q05397); experiment: PTK2 protein binding on printed compound slides – biochemical, small-molecule microarray, 635/667 nm fluorescence, BSA, DTT, primary screen (AID 1130); details: 635 nm fluorescence, higher = more signal;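 further: composite of spot emission at 667 nm and signal to noise over triplicate slides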
# [12] = tested on: Fibrinogen (Alexa647-labelled); experiment: Alexa647-fibrinogen binding to printed small molecules – biochemical, small-molecule microarray, 635/667 nm fluorescence, artefact control for SMM control-protein annotation, profiling panel (AID 1131); details: fibrinogen-A647 binding fluorescence, higher = more signal;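 further: z-score merges 667 nm fluorescence with per-spot signal-to-noise over triplicate slides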
# [13] = target: Follistatin (Homo sapiens) (UniProt P19883); experiment: FST protein binding to printed compounds – biochemical, small-molecule microarray, 635/667 nm fluorescence, primary screen (AID 1132); details: 635 nm fluorescence, higher = more signal
# [14] = target: Fibroblast growth factor 2 (Homo sapiens) (UniProt P09038); experiment: basic fibroblast growth factor binding to printed compounds – biochemical, small-molecule microarray, 635/667 nm fluorescence, primary screen (AID 1133); details: FGF2, fluorescence 635/667, higher = more signal
# [15] = JC-1 mitochondrial potential readout, lung cancer cells – cell-based, A549, JC-1 fluorescence, basal, 24 h, 100 nL, profiling panel (AID 1138); details: higher = more signal;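 further: A549 lung adenocarcinoma cells under basal conditions with no added stimulus; test concentration not given here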
# Lefty1 = Lefty1 protein binding to printed compounds – biochemical, small-molecule microarray, 635/667 nm fluorescence, primary screen (AID 1139); details: fluorescence 635/667, higher = more signal
# [16] = tested on: wheat germ agglutinin (Triticum aestivum), Alexa647-labelled; experiment: Alexa647-WGA lectin binding to printed small molecules – biochemical, small-molecule microarray, 635/667 nm fluorescence, artefact control for SMM control-protein annotation, profiling panel (AID 1140); details: WGA-A647 binding, 635 nm fluorescence, higher = more signal;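 further: score merges 667 nm feature emission with signal to noise over triplicate slides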
# [17] = target: Luciferin 4-monooxygenase (Photinus pyralis) (UniProt P08659); experiment: inhibition of purified Photinus pyralis luciferase – biochemical, luminescence, purified enzyme, 2006 set, primary screen (AID 1141); details: purified firefly luciferase, SteadyGlo luminescence, 30 min; higher = more signal, called active from +8 up or from −8 down;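 further: cell-free assay with purified firefly luciferase at 100 ng per well in PBS; test concentration not given here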
# Sequence of Luciferin 4-monooxygenase (Photinus pyralis) (P08659 whole entry, looked up): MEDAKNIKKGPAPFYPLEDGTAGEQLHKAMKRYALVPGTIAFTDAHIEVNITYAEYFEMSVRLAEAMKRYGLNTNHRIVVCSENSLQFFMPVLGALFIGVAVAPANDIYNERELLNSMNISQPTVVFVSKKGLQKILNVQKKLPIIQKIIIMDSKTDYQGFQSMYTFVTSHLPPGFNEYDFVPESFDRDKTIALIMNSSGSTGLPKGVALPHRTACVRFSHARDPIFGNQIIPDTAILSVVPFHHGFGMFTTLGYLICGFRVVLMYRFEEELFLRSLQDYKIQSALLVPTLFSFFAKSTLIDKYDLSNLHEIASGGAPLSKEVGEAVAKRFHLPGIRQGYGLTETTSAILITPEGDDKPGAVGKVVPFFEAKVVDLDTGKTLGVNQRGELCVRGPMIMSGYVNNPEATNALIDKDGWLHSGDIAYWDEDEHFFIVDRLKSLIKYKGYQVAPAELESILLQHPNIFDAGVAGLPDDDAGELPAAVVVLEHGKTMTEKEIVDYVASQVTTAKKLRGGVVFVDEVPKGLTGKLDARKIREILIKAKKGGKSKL
# Sequence of Concanavalin-A (Canavalia ensiformis) (P02866 whole entry, looked up): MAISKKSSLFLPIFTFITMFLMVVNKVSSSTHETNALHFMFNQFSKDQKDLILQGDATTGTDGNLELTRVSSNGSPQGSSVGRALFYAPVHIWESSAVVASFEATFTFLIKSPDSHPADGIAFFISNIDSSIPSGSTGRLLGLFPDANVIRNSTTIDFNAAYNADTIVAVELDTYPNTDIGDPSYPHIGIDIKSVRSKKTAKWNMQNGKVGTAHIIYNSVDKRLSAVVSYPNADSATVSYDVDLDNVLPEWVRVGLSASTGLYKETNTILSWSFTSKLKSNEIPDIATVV
# Sequence of Fibroblast growth factor 2 (Homo sapiens) (P09038 whole entry, looked up): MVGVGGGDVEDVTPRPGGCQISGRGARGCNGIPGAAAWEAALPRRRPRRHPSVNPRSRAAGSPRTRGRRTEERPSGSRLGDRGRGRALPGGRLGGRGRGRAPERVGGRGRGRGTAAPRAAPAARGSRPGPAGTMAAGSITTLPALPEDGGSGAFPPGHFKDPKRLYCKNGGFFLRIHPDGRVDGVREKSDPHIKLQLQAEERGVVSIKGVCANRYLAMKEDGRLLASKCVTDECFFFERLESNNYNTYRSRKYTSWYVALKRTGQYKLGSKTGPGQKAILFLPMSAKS
# Sequence of Focal adhesion kinase 1 (Homo sapiens) (Q05397 whole entry, looked up): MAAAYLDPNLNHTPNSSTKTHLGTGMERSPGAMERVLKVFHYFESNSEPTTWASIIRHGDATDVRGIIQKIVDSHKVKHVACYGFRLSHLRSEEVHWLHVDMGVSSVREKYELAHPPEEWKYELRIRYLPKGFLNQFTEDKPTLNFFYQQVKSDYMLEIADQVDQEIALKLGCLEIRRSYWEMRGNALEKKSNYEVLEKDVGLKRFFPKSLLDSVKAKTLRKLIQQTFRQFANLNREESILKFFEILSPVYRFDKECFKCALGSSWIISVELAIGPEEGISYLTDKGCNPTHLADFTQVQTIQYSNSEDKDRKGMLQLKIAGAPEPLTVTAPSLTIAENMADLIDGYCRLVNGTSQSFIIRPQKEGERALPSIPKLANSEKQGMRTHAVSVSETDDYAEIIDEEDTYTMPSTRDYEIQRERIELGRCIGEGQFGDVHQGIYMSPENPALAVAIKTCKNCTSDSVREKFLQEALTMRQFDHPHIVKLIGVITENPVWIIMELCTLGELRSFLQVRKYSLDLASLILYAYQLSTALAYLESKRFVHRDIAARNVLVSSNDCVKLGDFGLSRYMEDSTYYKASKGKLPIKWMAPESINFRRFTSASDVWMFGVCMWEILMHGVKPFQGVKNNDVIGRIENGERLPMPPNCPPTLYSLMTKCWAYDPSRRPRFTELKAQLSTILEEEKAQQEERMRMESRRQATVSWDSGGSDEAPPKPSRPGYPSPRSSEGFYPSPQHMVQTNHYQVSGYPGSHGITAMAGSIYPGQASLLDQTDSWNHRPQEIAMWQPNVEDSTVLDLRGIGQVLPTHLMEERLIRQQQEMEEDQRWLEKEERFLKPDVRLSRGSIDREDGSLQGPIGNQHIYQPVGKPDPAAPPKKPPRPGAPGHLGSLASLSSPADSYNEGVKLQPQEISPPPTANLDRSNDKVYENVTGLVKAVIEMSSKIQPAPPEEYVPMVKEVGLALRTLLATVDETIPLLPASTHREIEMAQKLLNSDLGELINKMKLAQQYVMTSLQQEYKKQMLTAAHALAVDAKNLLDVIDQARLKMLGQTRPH
# Sequence of Albumin (Bos taurus) (P02769 whole entry, looked up): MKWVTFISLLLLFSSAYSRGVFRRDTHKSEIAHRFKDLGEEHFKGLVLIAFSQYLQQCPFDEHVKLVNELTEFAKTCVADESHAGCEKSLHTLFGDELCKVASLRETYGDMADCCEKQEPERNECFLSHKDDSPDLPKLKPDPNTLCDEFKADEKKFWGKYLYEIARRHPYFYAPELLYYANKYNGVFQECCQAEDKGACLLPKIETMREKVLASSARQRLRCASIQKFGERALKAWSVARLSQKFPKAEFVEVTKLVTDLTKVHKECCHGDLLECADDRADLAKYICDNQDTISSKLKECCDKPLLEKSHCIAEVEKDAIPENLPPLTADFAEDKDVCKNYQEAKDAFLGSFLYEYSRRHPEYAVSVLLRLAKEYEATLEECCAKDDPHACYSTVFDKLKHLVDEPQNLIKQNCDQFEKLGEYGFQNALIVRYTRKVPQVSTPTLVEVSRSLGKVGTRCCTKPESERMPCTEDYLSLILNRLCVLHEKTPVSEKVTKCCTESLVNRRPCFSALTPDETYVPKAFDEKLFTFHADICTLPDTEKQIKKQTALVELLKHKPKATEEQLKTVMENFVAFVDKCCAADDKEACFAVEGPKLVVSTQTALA
# Sequence of Follistatin (Homo sapiens) (P19883 whole entry, looked up): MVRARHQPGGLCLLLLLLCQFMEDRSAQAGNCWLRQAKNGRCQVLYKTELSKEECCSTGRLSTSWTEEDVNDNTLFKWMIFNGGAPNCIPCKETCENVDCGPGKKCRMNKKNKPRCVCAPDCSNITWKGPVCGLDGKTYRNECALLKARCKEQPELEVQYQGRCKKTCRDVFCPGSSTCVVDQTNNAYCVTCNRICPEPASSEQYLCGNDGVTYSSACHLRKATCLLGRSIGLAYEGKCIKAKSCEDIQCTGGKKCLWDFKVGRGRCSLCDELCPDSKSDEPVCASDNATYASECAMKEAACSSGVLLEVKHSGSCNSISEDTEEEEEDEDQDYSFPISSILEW
Structure (SMILES),composite z-score (Albumin (Bos taurus)),composite Z-score [1],composite z-score [2],composite z-score [3],composite z-score [4],composite z-score [5],composite z-score [6],composite z-score (Sam68 (KHDRBS1)),composite z-score [7],composite z-score [8],composite z-score [9],composite z-score [10],composite z-score [11],composite z-score [12],composite z-score [13],composite z-score [14],z-score [15],composite z-score (Lefty1),composite z-score [16],z-score [17]
CCCC[C@@H]1C[C@H]1[C@@H](NC(=O)c1ccccc1)c1ccc(Cl)cc1,-0.413,0.0169 (inactive),-0.414,-0.179,-0.527,0.847,-0.905,-1.35,-2.74,-1.6,-0.0782,-1.52,0.528,-2.07,-2.37,-1.9,1.66,-2.22,-1.6,0.923 (inactive)
Cc1ccc(F)cc1S(=O)(=O)N[C@@H]1CCN(Cc2ccc(Oc3ccccc3)cc2)C1,-0.274,-0.608 (inactive),0.154,-0.165,0.304,-0.13,-0.305,-0.68,0.861,-0.905,0.258,-0.922,-0.271,0.738,1.03,0.424,0.663,1.09,0.853,0.453 (inactive)
CCOC(=O)C[C@H]1[C@H](OC(=O)c2ccc(-c3ccccc3)cc2)[C@@H](NC(=O)C2CCCCC2)c2cc(OCCCO)ccc2N1C(=O)c1ccccc1,0.236,-0.6 (inactive),0.172,-0.152,0.0455,0.92,0.0846,0.957,0.372,0.949,0.0672,0.755,0.559,0.845,0.461,0.406,0.0651,0.544,0.207,0.0421 (inactive)
CC(C)NC(=O)[C@@]1(C)c2ccccc2C(=O)N(C(C)C)[C@H]1c1ccc(CO)cc1,0.177,0.22 (inactive),-0.471,-0.132,0.541,2.61,-0.217,0.121,-2.33,-0.233,-0.398,-0.259,0.0394,-0.66,-0.75,-0.516,-0.413,-1.05,-0.465,-0.682 (inactive)
CC(C)C(=C=CC[C@@H](O)c1ccccc1OCCO)C[C@@H](O)COCc1ccccc1,-0.111,0.477 (inactive),-0.132,0.0363,0.813,1.37,0.641,0.773,0.0362,0.639,-0.0424,0.42,-0.0011,0.807,1.28,1.45,1.88,0.435,0.288,-2.5 (inactive)
COc1ccc([Si](C)(C)[C@H]2[C@H](CCn3cc([C@H](O)c4ccccc4)nn3)O[C@@]3(C(=O)N(Cc4ccc(N5CCOC5=O)cc4)c4ccccc43)[C@@H]2C)cc1,-0.397,0.486 (inactive),-0.172,-0.186,-0.586,-0.55,-1.14,-0.426,-0.586,-0.321,-0.194,-0.993,-0.775,-0.231,-0.988,-0.785,1.26,-0.919,-0.0383,-0.278 (inactive)
COCCOC(=O)N1C(=O)[C@@]2(c3cc(C#Cc4ccc(OC)cc4)ccc31)[C@H](C(=O)NC[C@H](O)c1ccccc1)[C@H]1C(=O)O[C@H](c3ccccc3)[C@H](c3ccccc3)N1[C@@H]2c1ccc(O)cc1,0.148,0.552 (inactive),0.236,-0.154,0.441,1.7,1.48,1.29,0.806,1.16,0.933,1.16,0.33,0.912,1.16,1.01,-1.47,1.19,0.666,0.273 (inactive)
NC(N)=NCc1cn(CCc2c[nH]c3ccccc23)nn1,0.566,0.354 (inactive),-0.0647,-0.12,0.633,0.421,0.262,0.714,0.866,0.948,2,0.599,0.0313,0.367,0.832,1.07,0.0134,1.05,0.0932,-0.813 (inactive)
CC=CC(O)C1C=CC2C(=O)N(c3ccccc3)C(=O)C2N1Nc1ccccc1 (stereo not given),0.867,0.454 (inactive),0.291,0.121,0.681,2.57,0.243,1.29,0.25,1.19,2.25,1.25,0.981,0.915,1.2,0.915,0.714,0.493,1.15,-2.22 (inactive)
CN1C(=O)C2C=CC(C(O)c3c(F)cccc3Cl)N(Nc3ccccc3)C2C1=O (stereo not given),0.956,-0.263 (inactive),0.291,0.0177,0.396,2.84,0.73,0.895,0.298,1.18,-0.0126,-0.105,0.464,0.978,1.03,-0.166,1.14,-0.309,1.05,0.565 (inactive)
C[C@H]1ON(c2ccc(C(=O)OC(C)(C)C)cc2)[C@@H](c2ccc(O)cc2)[C@@H]1C(=O)N1C(=O)OC[C@@H]1c1ccccc1,0.393,-0.281 (inactive),0.0218,-0.126,0.454,0.741,0.295,1.32,0.456,0.768,0.82,1.13,0.429,0.935,1.22,1.4,-0.802,0.724,0.38,-0.587 (inactive)
